In the library only some 11% were active in any assay of this set; here they are far more common.
VACV Venus inh: qHTS for Stage-Specific Inhibitors of Vaccinia Orthopoxvirus: Venus Reporter Primary qHTS; Vaccinia virus Venus reporter expression, fluorescence; Potency, µM (top dose mostly 36.5 µM), inactives show at the top dose activity change, negative = inhibition, actives largely listed as inhibitors; 0.46% of 330,000 active; AID 720580, 2013; calls by dose curve; tested in A549 cells; further: on the % scale 0 is the no-effect control and ±100 the full control effect; nearly all actives have a fitted effect of over 30% in size
NS1 inh: qHTS Assay for Inhibitors of Influenza NS1 Protein Function; Potency, µM (series often up to 46.1 µM), for inactives: at the top dose activity, positive = more growth; 0.4% of 270,000 active; calls by dose curve; further: actives are rising curves; nearly all actives have a fitted effect of over 50% in size
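Growth recovery, yeast-based: influenza A NS1 expressed in S. cerevisiae causes slow growth, and suppressors are detected by OD600. The parent strain without NS1 is used as positive control.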
Pf growth 96h: Primary qHTS for delayed death inhibitors of the malarial parasite plastid, 96 hour incubation; P. falciparum luciferase reporter growth, 96 h; Potency, µM (highest dose often 28.7 µM), without a hit: top-dose activity change, negative = inhibition, usual class: inhibitors; 6.9% of 320,000 active; further: on the % scale 0 is the no-effect control and ±100 the full control effect
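Two-generation exposure (96 h) targets delayed-death phenotype. Reporter parasites carrying integrated firefly luciferase, in red cells at 2% hematocrit and 0.05% parasitemia final, kept at 37 C, 5% CO2; luminescence loss indicates inhibition.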
HCV inh: qHTS Assay for Inhibitors of Hepatitis C Virus (HCV); Huh7.5.1 HCVcc-Cre infection, luciferase reporter, 44 h; 3.4% of 340,000 active; Potency, µM (highest dose often 41.8 µM), without a hit: at the highest dose activity change, negative = inhibition, hits mostly inhibitors; further: on the % scale 0 is the no-effect control and ±100 the full control effect
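After 44 h co-culture of compound, cells and HCVcc-Cre (~0.5 moi), substrate is added for 15 min at room temperature and luciferase measured over 15 sec. Cells were seeded at 1,000/well and pre-cultured 4 h.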
Vaccinia mCherry: qHTS for Stage-Specific Inhibitors of Vaccinia Orthopoxvirus: mCherry Reporter Primary qHTS | 0.63% of 310,000 active | Potency, µM (highest dose often 36.5 µM), for the others: at the highest dose activity change, negative = inhibition, hits mostly inhibitors | AID 720579, 2013 | Vaccinia virus mCherry reporter infection, fluorescence; calls by dose curve; tested in A549 cells; further: on the % scale 0 is the no-effect control and ±100 the full control effect; nearly all actives have a fitted effect of over 35% in size
Pf growth 48h: Primary qHTS for delayed death inhibitors of the malarial parasite plastid, 48 hour incubation; P. falciparum luciferase growth in erythrocytes, 48 h; 5.9% of 310,000 active; Potency, µM (highest dose often 28.7 µM), without a hit: top-dose activity change, negative = inhibition, usual class: inhibitors; further: on the % scale 0 is the no-effect control and ±100 the full control effect
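Luciferase-expressing parasites in RBCs, 2% Hct / 0.1% parasitemia final; RPMI 1640 + 0.5% Albumax; 37 C, 5% CO2, one generation; luminescence read-out, lower signal = inhibition.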
* = called active by the depositor; [ ] = another dose, or the depositor's remark. Unless noted, the call rests on the fitted dose curve; in most records, active means well fitted inhibition curve with a large enough effect; inconclusive means small, poorly fitted or top-dose-only effect, or another doubt; inactive means no such curve, though single readings can be large or run the other way. Potency means the concentration at half of the fitted maximal effect.

CN(C)C/C=C(\c1ccc(Br)cc1)c1cccnc1 was read as VACV Venus inh -15%, NS1 inh -6%, Pf growth 96h inconclusive, HCV inh inconclusive, Vaccinia mCherry inactive and Pf growth 48h 15µM*.
O=C(CCc1ccccc1)NCc1ccncc1 was read as NS1 inh 9%, Pf growth 96h 3.7µM*, HCV inh 10% and Pf growth 48h 10%.
Cc1ccc(NC(=O)COC(=O)C2=COCCO2)cc1 was read as VACV Venus inh -13%, NS1 inh 2%, Pf growth 96h inconclusive, HCV inh 8%, Vaccinia mCherry -16% and Pf growth 48h 33%.
Screening Cc1cccc2c1N(N=O)CCC2 returned VACV Venus inh -13%, NS1 inh 8%, Pf growth 96h 32%, HCV inh 11%, Vaccinia mCherry -12% and Pf growth 48h 41%.
For COc1ccc(C2=NN(c3ccccc3)C(=O)/C2=C\c2ccc(O)c(OC)c2)cc1 the results were VACV Venus inh -9%, Pf growth 96h inconclusive, HCV inh 8%, Vaccinia mCherry inconclusive and Pf growth 48h 13µM*.
`NC(=O)c1sc2nc3c(c(-c4ccco4)c2c1N)CCC3` gave VACV Venus inh inconclusive, NS1 inh -32%, Pf growth 96h 13%, HCV inh 22µM*, Vaccinia mCherry inconclusive and Pf growth 48h -3%.
Screening CCCNc1c(NS(=O)(=O)c2ccc3c(c2)CCCC3)c(=O)oc2ccccc12 returned VACV Venus inh -18%, NS1 inh 12%, Pf growth 96h inconclusive, HCV inh 13%, Vaccinia mCherry -2% and Pf growth 48h 9%.
Cc1ccc(C(=O)Nc2ccc(S(=O)(=O)N3CCc4ccccc4C3)cc2)o1 was read as NS1 inh -18%, HCV inh inconclusive and Pf growth 48h 13µM*.
`CC(=O)c1ccc(OCC(O)CN2CCN(S(=O)(=O)c3c(C)c(C)cc(C)c3C)CC2)cc1` (configuration not stated) gave VACV Venus inh -25%, NS1 inh 0%, Pf growth 96h -23%, HCV inh 13µM*, Vaccinia mCherry -14% and Pf growth 48h inconclusive.
COc1ccc(C)cc1NC(=O)CSc1nc2ccccc2nc1N1CCOCC1 was read as VACV Venus inh 6% and Vaccinia mCherry -6%.
For O=C(CN1CCN(c2cccc(Cl)c2)CC1)Nc1nccs1 the results were NS1 inh 6%, Pf growth 96h 63%, HCV inh 4% and Pf growth 48h 0%.
Cc1nn(Cc2ccccc2)c(C)c1NC(=O)c1ccc([N+](=O)[O-])cc1[N+](=O)[O-] was read as VACV Venus inh inconclusive, NS1 inh -4%, Pf growth 96h inconclusive, HCV inh inconclusive, Vaccinia mCherry inconclusive and Pf growth 48h inconclusive.
CCC(=NCc1ccco1)c1c(O)n(C)c(=O)n(C)c1=O was read as NS1 inh -2%, Pf growth 96h 22%, HCV inh -21% and Pf growth 48h 16%.
`CC(C)n1nnc(-c2ccc(OCc3ccccc3F)cc2)n1` gave NS1 inh -45%, Pf growth 96h 8.3µM*, HCV inh 11% and Pf growth 48h 29%.
Screening Cn1c2cc(B(O)O)sc2c2cnn(Cc3c(F)cccc3Cl)c(=O)c21 returned Pf growth 96h 10µM* and Pf growth 48h 13µM*.
`CC1=C(N2CCOCC2)CCC1=O` gave VACV Venus inh -2%, HCV inh 17% and Vaccinia mCherry -26%.
`CCc1cc(=O)oc2c3c(cc(OCC(=O)Nc4cccnc4)c12)OC(C)(C)CC3` gave VACV Venus inh -15%, NS1 inh -23%, Pf growth 96h 2.9µM*, HCV inh 10µM*, Vaccinia mCherry -5% and Pf growth 48h 2.1µM*.
Screening CCc1cc(=O)oc2c3c(cc(OCC(=O)NCc4ccccn4)c12)OC(C)(C)CC3 returned VACV Venus inh -7%, NS1 inh -39%, Pf growth 96h inconclusive, HCV inh inconclusive, Vaccinia mCherry -2% and Pf growth 48h inconclusive.
For CCN(CC(=O)Nc1cc(Cl)ccc1C)c1ncnc2sc(C)c(C)c12 the results were VACV Venus inh -16%, NS1 inh 0%, Pf growth 96h inconclusive, HCV inh 25µM*, Vaccinia mCherry inactive and Pf growth 48h inconclusive.
Cc1ccc(-c2cc(-c3ccc(C)cc3)[n+](-c3ccccc3)c(-c3ccc(C)cc3)c2)cc1 was read as VACV Venus inh 3.5µM*, Pf growth 96h 0.29µM*, HCV inh 25µM*, Vaccinia mCherry inconclusive and Pf growth 48h 0.29µM*.
`Cc1c(C(=O)OCCN2CCCCC2)oc2ccccc12` gave NS1 inh -8%, Pf growth 96h -12%, HCV inh 18% and Pf growth 48h -19%.
`Cc1nn(C2CCOC(C)(C)C2)c2c1C(c1ccc3c(c1)OCO3)SCC(=O)N2` (configuration not stated) gave VACV Venus inh -4%, NS1 inh 9%, Pf growth 96h 9.3µM*, HCV inh -19% and Pf growth 48h inconclusive.
`COc1ccc(CCNC(=S)N2CCN(S(=O)(=O)c3ccccc3F)CC2)cc1` gave VACV Venus inh -16%, NS1 inh -11%, Pf growth 96h inconclusive, HCV inh -16%, Vaccinia mCherry -1% and Pf growth 48h 13µM*.
`CCCCN(Cc1ccccc1)S(=O)(=O)c1cc(Br)cc2c1N(C(C)=O)C(C)C2` (configuration not stated) gave VACV Venus inh -22%, NS1 inh -3%, HCV inh 5µM*, Vaccinia mCherry -30% and Pf growth 48h 12µM*.
`COc1ccc2nc(N=Nc3ccc(O)c4ccccc34)sc2c1` gave VACV Venus inh -18%, NS1 inh -1%, Pf growth 96h 24%, HCV inh inconclusive, Vaccinia mCherry inactive and Pf growth 48h inconclusive.
For Cc1ccc(OCC(=O)Nc2cc(-c3nc4ccccc4[nH]3)ccc2C)c(C)c1 the results were VACV Venus inh -6% and Vaccinia mCherry 5%.
For Cc1ccc(-c2ccnc(-n3ncc(C(=O)N4CCCCC4c4cccnc4)c3C3CC3)n2)o1 (configuration not stated) the results were VACV Venus inh inconclusive and Vaccinia mCherry -7%.

Screening results as filed in PubChem.
